Assay results: PMC7862700, “An all-to-all approach to the identification of sequence-specific readers for epigenetic DNA modifications on cytosine”

Assays:
Assay in all cases: DAPPL (digital affinity profiling via proximity ligation, sequencing); 10 mM Tris-HCl pH 7.5, 50 mM NaCl, 1 mM DTT, 4% glycerol, room temperature, 30 min; GST-TFs on glutathione beads, 16-mer random dsDNA library, 0.1% formaldehyde crosslink after washing; high values mean tight binding
Conditions in all cases: protein: recombinant; tags: N-terminal GST; dsDNA, one strand shown
EHF = molecular target: T1, EHF (Homo sapiens, UniProt Q9NZC4 1-300)
T1 sequence: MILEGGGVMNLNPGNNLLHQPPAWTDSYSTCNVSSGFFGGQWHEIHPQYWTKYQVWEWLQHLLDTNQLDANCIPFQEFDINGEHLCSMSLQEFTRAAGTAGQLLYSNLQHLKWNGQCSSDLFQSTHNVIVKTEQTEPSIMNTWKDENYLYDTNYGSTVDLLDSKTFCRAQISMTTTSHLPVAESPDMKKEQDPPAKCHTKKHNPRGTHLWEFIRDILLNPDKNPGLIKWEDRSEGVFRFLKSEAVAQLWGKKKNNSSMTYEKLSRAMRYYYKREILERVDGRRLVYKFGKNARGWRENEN
Procedure, shortened: (§1)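 Human transcription factors fused to GST were expressed in yeast, captured on glutathione beads, given DNA barcodes and pooled with a GST-only negative control. Pools were incubated with 200 nmole of a 16-mer random double-stranded DNA library in Tris/NaCl/DTT/glycerol buffer at room temperature for 30 min. They were then washed, crosslinked with 0.1% formaldehyde, proximity-ligated (BsaI/T4 ligase, 1 h, 37 °C), PCR-amplified and sequenced on an Illumina NextSeq500. Binding signal is each 6-mer's read frequency for a factor divided by its frequency for the GST control.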

SPIB = SPIB (Homo sapiens, UniProt Q01892 1-262)
Sequence of SPIB (Q01892 whole entry): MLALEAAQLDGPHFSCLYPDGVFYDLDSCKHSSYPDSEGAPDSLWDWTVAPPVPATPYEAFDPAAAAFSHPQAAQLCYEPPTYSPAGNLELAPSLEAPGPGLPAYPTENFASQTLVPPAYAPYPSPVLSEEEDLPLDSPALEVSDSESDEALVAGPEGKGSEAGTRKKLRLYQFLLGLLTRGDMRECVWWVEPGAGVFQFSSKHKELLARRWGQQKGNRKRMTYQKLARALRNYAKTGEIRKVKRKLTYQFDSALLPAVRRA
Procedure, shortened: as §1

ETV2 = molecular target: T2, ETV2 (Homo sapiens, UniProt O00321 1-342)
T2 sequence: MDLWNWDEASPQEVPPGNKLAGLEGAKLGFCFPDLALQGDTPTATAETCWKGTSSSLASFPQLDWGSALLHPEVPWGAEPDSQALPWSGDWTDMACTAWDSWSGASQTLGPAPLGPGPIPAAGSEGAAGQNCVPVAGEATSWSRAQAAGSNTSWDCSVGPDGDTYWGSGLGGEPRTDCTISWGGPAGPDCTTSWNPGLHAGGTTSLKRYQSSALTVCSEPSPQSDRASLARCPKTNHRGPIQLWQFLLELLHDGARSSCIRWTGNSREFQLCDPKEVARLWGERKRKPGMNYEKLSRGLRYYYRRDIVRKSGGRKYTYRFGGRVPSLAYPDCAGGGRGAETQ
Procedure, shortened: as §1

ELK3 = molecular target: T3, ELK3 (Homo sapiens, UniProt P41970 1-407)
T3 sequence: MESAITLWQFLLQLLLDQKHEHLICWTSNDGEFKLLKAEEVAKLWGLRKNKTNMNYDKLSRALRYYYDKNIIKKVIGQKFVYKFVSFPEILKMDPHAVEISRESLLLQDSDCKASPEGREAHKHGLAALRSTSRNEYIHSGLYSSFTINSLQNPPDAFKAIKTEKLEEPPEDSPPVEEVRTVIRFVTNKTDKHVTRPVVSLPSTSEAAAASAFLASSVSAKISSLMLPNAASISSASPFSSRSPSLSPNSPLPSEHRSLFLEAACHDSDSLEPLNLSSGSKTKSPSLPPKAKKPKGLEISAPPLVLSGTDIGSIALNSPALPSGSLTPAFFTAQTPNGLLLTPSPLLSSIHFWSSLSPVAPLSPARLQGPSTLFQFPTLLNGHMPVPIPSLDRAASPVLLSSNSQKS
Procedure, shortened: as §1

CRX = CRX (Homo sapiens, UniProt O43186 1-299)
Sequence of CRX (O43186 whole entry): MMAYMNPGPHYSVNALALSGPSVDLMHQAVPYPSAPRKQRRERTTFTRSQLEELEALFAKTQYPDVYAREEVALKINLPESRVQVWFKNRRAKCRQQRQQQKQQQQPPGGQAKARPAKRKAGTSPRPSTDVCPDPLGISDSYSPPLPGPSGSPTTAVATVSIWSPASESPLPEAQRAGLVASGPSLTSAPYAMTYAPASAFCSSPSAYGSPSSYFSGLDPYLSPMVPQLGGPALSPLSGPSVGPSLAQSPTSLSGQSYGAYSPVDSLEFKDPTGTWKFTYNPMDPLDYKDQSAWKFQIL
Procedure, shortened: as §1

ELF3 = molecular target: T4, ELF3 (Homo sapiens, UniProt P78545 1-371)
T4 sequence: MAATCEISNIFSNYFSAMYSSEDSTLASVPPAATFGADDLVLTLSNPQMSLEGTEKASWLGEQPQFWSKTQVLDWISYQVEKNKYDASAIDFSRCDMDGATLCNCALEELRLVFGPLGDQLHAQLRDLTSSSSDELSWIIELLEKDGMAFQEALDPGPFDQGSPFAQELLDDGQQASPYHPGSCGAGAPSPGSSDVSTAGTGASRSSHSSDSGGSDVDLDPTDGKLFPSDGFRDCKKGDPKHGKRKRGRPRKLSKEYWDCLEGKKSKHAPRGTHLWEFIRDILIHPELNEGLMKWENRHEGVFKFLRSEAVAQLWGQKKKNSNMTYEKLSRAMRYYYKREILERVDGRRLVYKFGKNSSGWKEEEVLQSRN
Procedure, shortened: as §1

GABPA = molecular target: T5, GABPA (Homo sapiens, UniProt Q06546 1-454)
T5 sequence: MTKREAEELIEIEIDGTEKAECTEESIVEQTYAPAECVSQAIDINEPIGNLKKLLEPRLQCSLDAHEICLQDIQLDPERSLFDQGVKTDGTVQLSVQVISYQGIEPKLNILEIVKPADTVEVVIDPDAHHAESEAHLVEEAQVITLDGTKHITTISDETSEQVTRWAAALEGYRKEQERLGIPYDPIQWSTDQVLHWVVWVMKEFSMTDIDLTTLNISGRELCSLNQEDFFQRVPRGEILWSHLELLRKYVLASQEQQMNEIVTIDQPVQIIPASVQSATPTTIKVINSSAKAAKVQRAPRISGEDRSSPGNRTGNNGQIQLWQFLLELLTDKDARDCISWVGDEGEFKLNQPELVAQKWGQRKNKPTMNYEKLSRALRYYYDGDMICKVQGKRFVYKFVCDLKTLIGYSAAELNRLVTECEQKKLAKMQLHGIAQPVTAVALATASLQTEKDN
Procedure, shortened: as §1

SPDEF = molecular target: T6, SPDEF (Homo sapiens, UniProt O95238 1-335)
T6 sequence: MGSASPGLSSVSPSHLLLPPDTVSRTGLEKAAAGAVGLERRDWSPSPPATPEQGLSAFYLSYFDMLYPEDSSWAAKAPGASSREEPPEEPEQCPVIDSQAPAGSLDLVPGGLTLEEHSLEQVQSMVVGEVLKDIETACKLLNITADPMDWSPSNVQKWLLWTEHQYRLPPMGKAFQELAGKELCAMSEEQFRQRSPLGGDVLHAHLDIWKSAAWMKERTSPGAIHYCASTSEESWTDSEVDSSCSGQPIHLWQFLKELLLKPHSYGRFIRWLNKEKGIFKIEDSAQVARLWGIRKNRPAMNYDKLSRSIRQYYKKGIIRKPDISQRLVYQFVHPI
Procedure, shortened: as §1

ETV7 = molecular target: T7, ETV7 (Homo sapiens, UniProt Q9Y603 1-341)
T7 sequence: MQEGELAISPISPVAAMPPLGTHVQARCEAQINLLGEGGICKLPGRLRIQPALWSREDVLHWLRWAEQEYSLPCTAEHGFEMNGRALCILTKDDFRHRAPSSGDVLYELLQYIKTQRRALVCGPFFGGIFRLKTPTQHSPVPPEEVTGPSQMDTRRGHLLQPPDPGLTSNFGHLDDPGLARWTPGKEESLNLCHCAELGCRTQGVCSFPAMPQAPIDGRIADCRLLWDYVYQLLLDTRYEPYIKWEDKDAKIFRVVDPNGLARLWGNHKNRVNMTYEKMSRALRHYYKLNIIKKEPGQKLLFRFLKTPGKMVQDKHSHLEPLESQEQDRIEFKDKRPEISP
Procedure, shortened: as §1

ETV3 = molecular target: T8, ETV3 (Homo sapiens, UniProt P41162-2 1-143)
T8 sequence: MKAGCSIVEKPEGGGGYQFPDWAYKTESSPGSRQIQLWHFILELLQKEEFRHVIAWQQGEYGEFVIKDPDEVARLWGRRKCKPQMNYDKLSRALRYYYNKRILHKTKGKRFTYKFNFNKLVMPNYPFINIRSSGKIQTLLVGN
Procedure, shortened: as §1

ETV6 = ETV6 (Homo sapiens, UniProt P41212 1-452)
Sequence of ETV6 (P41212 whole entry): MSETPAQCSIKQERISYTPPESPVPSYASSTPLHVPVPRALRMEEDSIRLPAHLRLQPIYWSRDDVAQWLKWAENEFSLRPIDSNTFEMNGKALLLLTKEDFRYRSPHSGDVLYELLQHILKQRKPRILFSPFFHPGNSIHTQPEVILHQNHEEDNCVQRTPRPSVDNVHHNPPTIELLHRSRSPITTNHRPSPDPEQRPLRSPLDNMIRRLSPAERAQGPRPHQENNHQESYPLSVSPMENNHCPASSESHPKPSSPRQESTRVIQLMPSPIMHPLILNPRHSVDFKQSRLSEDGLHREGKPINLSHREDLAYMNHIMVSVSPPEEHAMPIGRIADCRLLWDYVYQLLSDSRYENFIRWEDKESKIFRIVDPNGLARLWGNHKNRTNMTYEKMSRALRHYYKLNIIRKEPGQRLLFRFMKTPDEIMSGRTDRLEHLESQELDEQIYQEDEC
Procedure, shortened: as §1

With CATCGT the binding signal (EHF) was 1 fold enrichment (6-mer frequency, TF over GST control), the binding signal (SPIB) was 1.05 fold enrichment (6-mer frequency, TF over GST control) and the binding signal (ETV2) was 1.01 fold enrichment (6-mer frequency, TF over GST control).

For GACCCA, the binding signal (ETV2) was 1.09 fold enrichment (6-mer frequency, TF over GST control).

For CGGACC, the binding signal (ETV2) was 1.02 fold enrichment (6-mer frequency, TF over GST control).

For AAGGTC, the binding signal (EHF) was 1.08 fold enrichment (6-mer frequency, TF over GST control) and the binding signal (ETV2) was 1.06 fold enrichment (6-mer frequency, TF over GST control).

In the case of TGGGCG, the binding signal (ELK3) is reported as 1.01 fold enrichment (6-mer frequency, TF over GST control) and the binding signal (ETV2) is reported as 1 fold enrichment (6-mer frequency, TF over GST control).

AGGCTA was tested, and the binding signal (ELK3) was 1.05 fold enrichment (6-mer frequency, TF over GST control), the binding signal (ETV2) was 1 fold enrichment (6-mer frequency, TF over GST control) and the binding signal (CRX) was 1.19 fold enrichment (6-mer frequency, TF over GST control).

In the case of GCGACG, the binding signal (ETV2) is reported as 1.15 fold enrichment (6-mer frequency, TF over GST control).

With ACTGGG the binding signal (ETV2) was 1.03 fold enrichment (6-mer frequency, TF over GST control).

CTGGGA was tested, and the binding signal (ETV2) was 1.01 fold enrichment (6-mer frequency, TF over GST control).

For TGAAGG, the binding signal (SPIB) was 1 fold enrichment (6-mer frequency, TF over GST control) and the binding signal (ETV2) was 1 fold enrichment (6-mer frequency, TF over GST control).

In the case of GTATCG, the binding signal (ETV2) is reported as 1.09 fold enrichment (6-mer frequency, TF over GST control) and the binding signal (ELF3) is reported as 1.13 fold enrichment (6-mer frequency, TF over GST control).

GCAAAG was tested, and the binding signal (ETV2) was 1.12 fold enrichment (6-mer frequency, TF over GST control).

With AGCCAT the binding signal (ETV2) was 1.02 fold enrichment (6-mer frequency, TF over GST control).

In the case of GAAAGC, the binding signal (ELF3) is reported as 1.06 fold enrichment (6-mer frequency, TF over GST control).

In the case of ACCAAG, the binding signal (ELF3) is reported as 1.14 fold enrichment (6-mer frequency, TF over GST control).

For GTTCAG, the binding signal (ETV2) was 1.01 fold enrichment (6-mer frequency, TF over GST control).

With ACAAGT the binding signal (ELF3) was 1 fold enrichment (6-mer frequency, TF over GST control).

For GATAAC, the binding signal (ETV2) was 1.08 fold enrichment (6-mer frequency, TF over GST control) and the binding signal (CRX) was 1.13 fold enrichment (6-mer frequency, TF over GST control).

In the case of ACCCGT, the binding signal (ETV2) is reported as 1 fold enrichment (6-mer frequency, TF over GST control).

In the case of CGGCAC, the binding signal (GABPA) is reported as 1.03 fold enrichment (6-mer frequency, TF over GST control), the binding signal (SPIB) is reported as 1.03 fold enrichment (6-mer frequency, TF over GST control) and the binding signal (ELF3) is reported as 1.1 fold enrichment (6-mer frequency, TF over GST control). The binding signal (SPDEF) was 1.02 fold enrichment (6-mer frequency, TF over GST control), the binding signal (ETV7) was 1 fold enrichment (6-mer frequency, TF over GST control) and the binding signal (ETV3) was 1.03 fold enrichment (6-mer frequency, TF over GST control). The binding signal (ETV6) was 1.02 fold enrichment (6-mer frequency, TF over GST control).

GCGGCA was tested, and the binding signal (ELF3) was 1.01 fold enrichment (6-mer frequency, TF over GST control).

In the case of CCGTTA, the binding signal (ETV2) is reported as 1.05 fold enrichment (6-mer frequency, TF over GST control), the binding signal (ELF3) is reported as 1.01 fold enrichment (6-mer frequency, TF over GST control) and the binding signal (SPDEF) is reported as 1.04 fold enrichment (6-mer frequency, TF over GST control).
